Test results from ChEMBL document CHEMBL4513146, “CO-ADD screening of Karazin Kharkiv National University (Ukraine) compounds”.
Results with a measured potency or affinity are listed apart.

Columns and labels:
Klebsiella pneumoniae = conditions: Concentration 32 ug.mL-1;; ASSAY_TEST Inhibition of Bacterial Growth; detection method Absorption (OD600); MEDIA CAMHB; plate type 384well; NBS; CORNING #3640; time 18 hr
Candida albicans = conditions: Concentration 32 ug.mL-1; ASSAY_TEST Inhibition of Fungal Growth; detection method Absorption (OD530)
Cryptococcus neoformans = conditions: Concentration 32 ug.mL-1; ASSAY_TEST Inhibition of Fungal Growth; detection method Resazurin; Absorption (OD600-OD570); plate type 384well; NBS; CORNING #3640

Structure (SMILES)	Inhibition (Klebsiella pneumoniae)	Inhibition (Candida albicans)	Inhibition (Cryptococcus neoformans)
COc1ccc(Cn2nc3ccc(-c4ccccc4)nn3c2=O)cc1F	8.32%	1.33%	-0.36%
Cc1ccc(-c2ccc3nn(Cc4ccc(N5CCCC5=O)cc4)c(=O)n3n2)cc1	8.04%	1.53%	-7.16%
Cc1ccc2c(c1)N(C(=O)Cn1nc3ccc(Sc4ccccc4)nn3c1=O)CCO2	4.6%	-1.78%	-5.73%
CSc1cccc(NC(=O)Cn2nc3c(SC4CCCCC4)nccn3c2=O)c1	1.73%	-2.6%	-1.74%
COc1ccc2[nH]cc(C(=O)CSc3nnc4c(=O)n(-c5cccc(Cl)c5C)ccn34)c2c1	5.78%	2.95%	-9.58%
Cc1nnc2c(=O)n(CC(=O)Nc3cccc(F)c3)c3ccccc3n12	11.8%	1.2%	-2.05%
Cc1nnc2c(S(=O)(=O)N(Cc3ccccc3F)c3ccc(C(C)C)cc3)cccn12	0.43%	0.44%	-4.75%
CCOC(=O)c1ccc(NC(=O)Cn2nc3c(SC4CCCCC4)nccn3c2=O)cc1	11.88%	-1.98%	-30.92%
Cc1ccc(-n2ccn3c(=O)n(Cc4ccc(Cl)cc4)nc3c2=O)cc1C	1.49%	0.66%	-5.42%
COc1ccc(OC)c(NC(=O)Cn2nc3c4cc(-c5ccc(F)cc5)nn4ccn3c2=O)c1	1.37%	3.04%	-6.46%
CCOC(=O)c1ccc(NC(=O)Cn2nc3ccc(-c4ccc(Cl)cc4)nn3c2=O)cc1	8.58%	-0.49%	-7.91%
Cc1ccccc1Oc1nccn2c(=O)n(CC(=O)Nc3ccc(C(C)C)cc3)nc12	6.08%	37.73%	-9.72%
Cc1ccc(Cl)cc1NC(=O)CSc1nc2ccccc2n2c(C(C)C)nnc12	7.66%	11.96%	-19.47%
COc1cccc(-n2ccn3c(SCC(=O)NC(C)C)nnc3c2=O)c1	10.83%	1.96%	-12.8%
O=C(Cn1nc2nc(Nc3ccc(F)cc3)ccn2c1=O)N1CCOCC1	14.5%	2.63%	-13.19%
Cc1ccc(-c2ccc3nn(CC(=O)Nc4ccc(C(C)C)cc4)c(=O)n3n2)cc1C	2.75%	3.46%	-11.72%
CCc1nnc2c(S(=O)(=O)N(Cc3cccc(OC)c3)c3ccccc3)cccn12	11.28%	4.76%	-9.71%
Cc1ccc(NC(=O)CSc2nnc3ccc(C(=O)Nc4cccc(F)c4)cn23)c(C)c1	2.38%	9.81%	-2.98%
Cc1ccc(NC(=O)Cn2nc3c(N4CCCC4)nccn3c2=O)cc1Cl	13.96%	0.98%	-21.34%
Cc1ccc(-c2ccc3nn(Cc4ccc(Cl)cc4)c(=O)n3n2)cc1C	5.62%	5.2%	-10.05%
CCOc1ccc(-n2ccn3c(SC(CC)C(=O)Nc4ccc(C(C)C)cc4)nnc3c2=O)cc1 (centres undefined)	9.42%	6.16%	-12.9%
O=S(=O)(c1ccc2nncn2c1)N(Cc1ccccc1)c1ccc(F)c(F)c1	5.23%	3.55%	-6.45%
COc1ccc(NC(=O)Cn2nc3c(Sc4ccccc4)nccn3c2=O)cc1	7.48%	1.47%	-16%
COc1ccccc1NC(=O)Cn1nc2c(Oc3ccc(Cl)cc3)nccn2c1=O	6.51%	22.33%	-8.59%
O=S(=O)(c1ccc2nncn2c1)N(Cc1cc(F)cc(F)c1)c1ccc(F)cc1	7.07%	0.51%	-5.99%
O=C(Cn1nc2c3sc(N4CCCC4)nc3ncn2c1=O)Nc1ccccc1Cl	7.88%	4.36%	-9.84%
CCc1ccccc1Sc1nccn2c(=O)n(CC(=O)Nc3ccc(Br)cc3)nc12	22.46%	14.92%	-1.52%
Cc1ccc(-c2cc3c4nn(CC(=O)NCc5ccccc5)c(=O)n4ccn3n2)cc1C	9.36%	4.46%	-12.84%
